These results are taken from PMC11062922 (Nature Chemical Biology, 2023).

Parameters in all cases: species or system human, MV4-11 + K-562 + COLO205 + SK-N-BE2 + OVCAR-8
One assay deals with BUB1. The settings on record: read-out: apparent Kd, n = 1.
The next assay concerns CSNK1E. The settings on record: read-out: apparent Kd, n = 1.
The subject of another assay is PRKX. The settings on record: read-out: apparent Kd, compound concentrations: 100 nM and 1000 nM (sheet 'Samples'), n = 1.
The subject of a further assay is ADCK1. The settings on record: read-out: apparent Kd, n = 1.
The next assay relates to CSNK1A1. The settings on record: read-out: apparent Kd, n = 1.
For another assay, the system named is EPHA2. The settings on record: read-out: apparent Kd, n = 1.
A further assay has as its system HCK. The settings on record: read-out: apparent Kd, compound concentrations: 100 nM and 1000 nM (sheet 'Samples'), n = 1.
Another assay relates to MAPK8. The settings on record: read-out: apparent Kd, n = 1.
For a further assay, the system named is PHKG2. The settings on record: read-out: apparent Kd, n = 1.
In a further assay the test system is PRKAA2. The settings on record: read-out: apparent Kd, compound concentrations: 100 nM and 1000 nM (sheet 'Samples'), n = 1.
A further assay concerns PTK6. The settings on record: read-out: apparent Kd, compound concentrations: 100 nM and 1000 nM (sheet 'Samples'), n = 1.
Another assay concerns SRC. The settings on record: read-out: apparent Kd, n = 1.
For the next assay, the system named is YES1. The settings on record: read-out: apparent Kd, n = 1.
A further assay concerns RPS6KA4. The settings on record: read-out: apparent Kd; compound concentrations: 100 nM and 1000 nM (sheet 'Samples'), CATDS: 7.6189107816006501E-3; n = 1.
For a further assay, the system named is STK16. The settings on record: read-out: apparent Kd, n = 1.
Another assay concerns ROCK2. The settings on record: read-out: apparent Kd, n = 1.
The next assay relates to RIOK2. The settings on record: read-out: apparent Kd, n = 1.
In another assay the test system is CDK17. The settings on record: read-out: apparent Kd; compound concentrations:100 nM and 1000 nM (sheet 'Samples'); n = 1.
The next assay concerns TNIK. The settings on record: read-out: apparent Kd; compound concentrations: 100 nM and 1000 nM (sheet 'Samples'), CATDS: 4.4189138056131998E-2; n = 1.
The mark [1] stands for this setting: compound concentrations:100 nM and 1000 nM (sheet 'Samples').

Read-outs that look alike come from different tables or passages of the source.

As to `Cl.NCc1ccc(-c2nc(-c3ccc(Cl)c(O)c3)c(-c3ccncc3)[nH]2)cc1` [SB-476429-A], the results for the potency estimated from few doses in the assay with BUB1 (setting [1]) and with CSNK1E (setting [1]) were 2020 nM and 1380 nM, respectively.
For `CCn1c(-c2nonc2N)nc2c(C#CC(C)(C)O)nc(CN3CCCC3)cc21` [GSK1000163A], the potency estimated from few doses in the assay on PRKX (CATDS: 0.25481287922850399) was 759 nM.
Consider `CN(c1ccc(NC(=O)N2CCN(CCCN3CCOCC3)CC2)cc1)c1ccnc(Nc2ccc(CS(C)(=O)=O)cc2)n1.Cl` [GW830899A], for which, in the assay on ADCK1 (compound concentrations: 100 nM and 1000 nM (sheet 'Samples'), CATDS: 2.5462418576412099E-2), the potency estimated from few doses is 867 nM.
Regarding `CCOC(=O)N1CCC(n2cnc(-c3ccc(F)cc3)c2-c2ccnc(N)n2)CC1` [SB-219952], the potency estimated from few doses with BUB1 (compound concentrations: 100 nM and 1000 nM (sheet 'Samples'), CATDS: 8.9704944978388403E-3) is 1170 nM; in the assay on CSNK1A1 (compound concentrations: 100 nM and 1000 nM (sheet 'Samples'), CATDS: 5.7270515376472299E-2) it was 44.2 nM; in the assay with CSNK1E (compound concentrations: 100 nM and 1000 nM (sheet 'Samples'), CATDS: 8.1899018563860101E-2) it was 27.3 nM; with EPHA2 (compound concentrations: 100 nM and 1000 nM (sheet 'Samples'), CATDS: 1.0740036537242301E-2), 726 nM; in the assay on HCK (CATDS: 1.02495423413253E-2), 814 nM; in the assay on MAPK8 (compound concentrations: 100 nM and 1000 nM (sheet 'Samples'), CATDS: 8.8818893864712808E-3) it was 1210 nM. In addition, the potency estimated from few doses with PHKG2 (compound concentrations: 100 nM and 1000 nM (sheet 'Samples'), CATDS: 9.7897546431884499E-3) was 916 nM; in the assay on PRKAA2 (CATDS: 1.0917376994103299E-2), 698 nM; in the assay on PTK6 (CATDS: 1.0027639490301001E-2), 861 nM; in the assay with SRC (compound concentrations: 100 nM and 1000 nM (sheet 'Samples'), CATDS: 1.0314047860945599E-2) it was 802 nM; in the assay on YES1 (compound concentrations: 100 nM and 1000 nM (sheet 'Samples'), CATDS: 1.05685479515238E-2), 755 nM.
On to `O=C1N=C(NCCc2ccc(Cl)cc2)S/C1=C\c1ccc2ncccc2c1` [RO4498479-000], for which the potency estimated from few doses is 1070 nM in the assay with BUB1 (compound concentrations: 100 nM and 1000 nM (sheet 'Samples'), CATDS: 7.8507646745445397E-3); 277 nM with EPHA2 (compound concentrations: 100 nM and 1000 nM (sheet 'Samples'), CATDS: 1.41311052368837E-2); 393 nM in the assay on HCK (CATDS: 1.17279601666646E-2); 932 nM in the assay on PHKG2 (compound concentrations: 100 nM and 1000 nM (sheet 'Samples'), CATDS: 8.2148610451916008E-3); 667 nM in the assay on PRKAA2 (CATDS: 9.27662971485879E-3); 700 nM with PRKX (CATDS: 9.1029786610764794E-3). For the same compound, the potency estimated from few doses in the assay with PTK6 (CATDS: 1.2314432114231401E-2) was 357 nM; in the assay with RPS6KA4 it was 1190 nM; in the assay on SRC (compound concentrations: 100 nM and 1000 nM (sheet 'Samples'), CATDS: 1.16822109686501E-2) it was 396 nM; in the assay with YES1 (compound concentrations: 100 nM and 1000 nM (sheet 'Samples'), CATDS: 1.22768983688542E-2), 359 nM.
With `Cl.ON=C1CCc2cc(-c3nc(C4CCNCC4)[nH]c3-c3ccncc3)ccc21` [SB-614067-R], in the assay on CSNK1E (setting [1]), the potency estimated from few doses was 1190 nM.
Consider `Cc1ccc(Nc2ccnc(Nc3ccc4c(c3)CS(=O)(=O)C4)n2)cc1O.Cl` [GW579362A], for which the potency estimated from few doses is 1200 nM in the assay with PTK6 (CATDS: 3.01604654859133E-2); 1620 nM with STK16 (compound concentrations: 100 nM and 1000 nM (sheet 'Samples'), CATDS: 2.76147737346315E-2).
Consider `CN(c1ccc(NC(=O)Nc2cccc(Cl)c2)cc1)c1ccnc(N)n1.Cl` [GW830707A], for which the potency estimated from few doses was 44.8 nM in the assay with EPHA2 (compound concentrations: 100 nM and 1000 nM (sheet 'Samples'), CATDS: 2.1264502158694101E-2); 16.9 nM in the assay with ROCK2 (compound concentrations: 100 nM and 1000 nM (sheet 'Samples'), CATDS: 3.3185939241444598E-2); 38.6 nM in the assay on SRC (compound concentrations: 100 nM and 1000 nM (sheet 'Samples'), CATDS: 2.2534153996718501E-2); 34.5 nM in the assay on YES1 (compound concentrations: 100 nM and 1000 nM (sheet 'Samples'), CATDS: 2.3597692911318701E-2).
`COc1cccc2c(-c3ccncc3)c(-c3ccc(F)cc3)nn12` [GW468513X]: the potency estimated from few doses with BUB1 (compound concentrations: 100 nM and 1000 nM (sheet 'Samples'), CATDS: 4.5362878745682803E-2) was 739 nM; in the assay on CSNK1A1 (compound concentrations: 100 nM and 1000 nM (sheet 'Samples'), CATDS: 4.67055815056669E-2), 666 nM; with CSNK1E (compound concentrations: 100 nM and 1000 nM (sheet 'Samples'), CATDS: 8.4108879944504403E-2) it was 140 nM; in the assay with MAPK8 (compound concentrations: 100 nM and 1000 nM (sheet 'Samples'), CATDS: 3.7375924419407701E-2) it was 1750 nM.
With `CN(c1ccc(NC(=O)NCCN2CCOCC2)cc1)c1ccnc(Nc2ccc(CS(C)(=O)=O)cc2)n1.Cl` [GW830365A], in the assay on ADCK1 (compound concentrations: 100 nM and 1000 nM (sheet 'Samples'), CATDS: 4.75269778892356E-2), the potency estimated from few doses is 1550 nM.
Turning to `CC(=O)N[C@@H](Cc1ccc(OP(=O)(O)O)cc1)C(=O)N[C@H]1CCC(=O)N2CCC[C@@H](C(=O)NCc3ccc(Cl)cc3)N2C1=O` [RO0325308-000], the potency estimated from few doses in the assay on EPHA2 (setting [1]) was 1130 nM; with PHKG2 (setting [1]), 1880 nM; with RIOK2 (setting [1]) it was 141 nM; with SRC (setting [1]), 1040 nM; with YES1 (setting [1]), 1030 nM.
For `CN(C)CC(O)COc1ccc(Nc2nccc(-c3cnn4nc(N5CCOCC5)ccc34)n2)cc1` (stereo not shown) [GW767488X], the potency estimated from few doses with ADCK1 (setting [1]) was 587 nM; in the assay on CDK17, 200 nM; in the assay on CSNK1A1 (setting [1]) it was 1250 nM; in the assay on MAPK8 (setting [1]), 127 nM; in the assay on PHKG2 (setting [1]) it was 2250 nM; with RIOK2 (setting [1]), 206 nM. Also, the potency estimated from few doses is 1440 nM with ROCK2 (setting [1]) and 69.2 nM with STK16 (setting [1]).
On to `CCCc1cc(N2CCCN(C)CC2)nc2sc3c(N)ncnc3c12` [BI00604564], for which the potency estimated from few doses in the assay with ADCK1 (compound concentrations: 100 nM and 1000 nM (sheet 'Samples'), CATDS: 0.15175006426197701) is 1550 nM; in the assay with RIOK2 (compound concentrations: 100 nM and 1000 nM (sheet 'Samples'), CATDS: 0.19130476647028) it was 959 nM.
For `O=C1N=C(NCc2cccs2)O/C1=C\c1ccc2ncccc2c1` [RO4624208-000], the potency estimated from few doses in the assay on PRKX (CATDS: 5.4979506066670798E-2) is 966 nM; in the assay with TNIK, 2330 nM.
On to `COc1cc(Nc2nccc(N3CCC(NC(=O)c4cccc(NC(C)=O)c4)C3)n2)cc(OC)c1OC` (stereo not shown) [GSK1379754A], for which the potency estimated from few doses in the assay on ADCK1 (compound concentrations: 100 nM and 1000 nM (sheet 'Samples'), CATDS: 8.2961514797517094E-2) was 1820 nM.
